# Screening data: PubChem, National Center for Advancing Translational Sciences (NCATS)
# D1 antag: antagonists of human D1 dopamine receptor | P21728 | HEK293 TREx D1 cells, calcium flux, dopamine EC80; hits give low values | activity change, negative = inhibition, % at 10 µM | actives 3.2% (n = 360,000) | AID 504652; in the data active = activity change below about -30%; note: % is set by controls: 0 for no effect and ±100 for the full control effect
# Target sequence (P21728 whole entry, looked up): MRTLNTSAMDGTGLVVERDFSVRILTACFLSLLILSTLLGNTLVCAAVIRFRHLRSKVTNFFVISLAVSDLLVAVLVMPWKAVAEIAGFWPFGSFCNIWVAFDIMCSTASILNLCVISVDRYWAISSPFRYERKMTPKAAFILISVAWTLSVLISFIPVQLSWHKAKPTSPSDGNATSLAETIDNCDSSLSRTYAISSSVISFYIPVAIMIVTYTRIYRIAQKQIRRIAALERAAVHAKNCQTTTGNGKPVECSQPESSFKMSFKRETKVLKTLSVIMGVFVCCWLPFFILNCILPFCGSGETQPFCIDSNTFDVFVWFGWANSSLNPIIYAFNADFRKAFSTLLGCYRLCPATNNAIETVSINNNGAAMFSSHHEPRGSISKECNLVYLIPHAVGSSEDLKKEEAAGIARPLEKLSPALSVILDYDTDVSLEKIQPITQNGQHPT
#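 HEK293 T-REx cells expressing inducible, force-coupled D1 receptor; no-wash Ca dye, 30–90 min RT. Cmpd → 180 s read at 1 Hz → EC80 DA → 180 s read.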
# TRHR PAM: TRH receptor (human) allosteric enhancement; P34981; enhancement, % at 2 µM; TRHR cells, fluo-8 calcium fluorescence, EC20 TRH enhancement; actives 0.66% (n = 360,000); in the data active = enhancement above about 30%; note: 0% is about no effect
#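 TRHR-expressing cells loaded with fluo-8 calcium dye were read kinetically (ex 480/em 530) during compound addition, then stimulated with an EC20 of TRH (10 nM final). Enhancement of the Gq-mediated intracellular calcium response was scored.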
# D1 potentiator: human D1 dopamine receptor positive modulation | P21728 | HEK293 TREx D1 cells, calcium flux, dopamine EC20 potentiation | potentiation, % at 10 µM | actives 0.036% (n = 360,000) | AID 504651; in the data active = potentiation above about 30%; note: 0% is about no effect
# TRHR ag: activates the human TRH receptor. P34981. TRHR cells, calcium flux fluo-8, FDSS agonist mode. activation, % at 2 µM. actives 0.18% (n = 360,000); note: 0% is about no effect
#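 Agonist-mode FDSS calcium read (Ex 480/Em 530, 1 s cycles) in 1536-well TRHR cells with fluo-8 dye, after 10-cycle baseline and 23 nL compound addition; TRH at EC20 (10 nM final) added afterwards for the enhancer phase.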
# D1 ag: human D1 receptor agonism | actives 1% (n = 360,000) | activation, % at 2 µM | P21728 | AID 504660 | HEK293 T-REx D1 cells, calcium flux, agonist mode; note: 0% is about no effect
#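 Agonism was scored from calcium flux recorded over 180 s (1 read/s) after pintool compound addition, following a 10-cycle baseline. Cells were inducible force-coupled HEK293 TREx D1, plated overnight at 30 C and loaded with no-wash calcium dye.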
# Numbers without * were called inactive; ! = a repeat was not active. Compounds with a hit are over-represented: about 4.6% of the library has one in this group of screens. Cut-off read from the data, not from the text of the source, unless noted: active = activation above about 30%; inactive = the rest.
SMILES,D1 antag,TRHR PAM,D1 potentiator,TRHR ag,D1 ag
CC(C)c1ccc2nc3sc(C(=O)N4CCc5ccccc5C4)c(N)c3cc2c1,1.4,-2.3,0.1,8.3,30.6*
CCc1ccc(NCc2cc3ccc(OC)cc3n(CC(=O)Nc3ccc(F)cc3F)c2=O)cc1,-2.0,6.2,-0.9,-0.5,0.4
Cc1ccc2c(CC(=O)N(Cc3ccc(Cl)cc3)Cc3ccco3)coc2c1,-22.2,7.2,-1.3,-1.4,32.9*
COc1cc(CNc2ccc(O)cc2)cc(Br)c1OCc1ccccc1F,-15.7,0.6,-3.8,-1.9,0.4
O=C(NC(=S)Nc1ccc(F)c([N+](=O)[O-])c1)c1ccccc1F,-0.7,-0.2,5.8,-1.5,-3.2
O=C(Cc1nnc(-c2cc3ccccc3[nH]2)s1)Nc1cc(C(F)(F)F)ccc1Cl,-34.3*!,16.0,0.8,0.6,2.6
Cc1cc(C)c2c(n1)sc1c(-c3ccccc3)c(C#N)c(N)nc12,11.7,-3.3,-6.7,0.0,1.7
COc1ccc(NC(=O)CCCc2nnc3n(C(C)C)c(=O)c4sccc4n23)cc1Cl,-7.6,11.0,-4.7,-0.1,3.9
O=C(Nc1noc2ccccc12)c1cccc(F)c1,4.2,-6.2,-3.1,1.3,1.2
COc1ccc(S(=O)(=O)N2CCCOC2CNC(=O)C(=O)NCc2ccco2)cc1C (stereo not given),-12.0,2.8,3.8,-1.4,1.0
CCOc1ccc(NC(=O)C2CCCN(S(=O)(=O)c3cccc4nonc34)C2)cc1 (stereo not given),22.7,-2.2,-1.6,0.4,2.6
COc1ccc(C2N3CC4(C)CN2CC(C)(C3)C4O)cc1OC (stereo not given),-4.8,31.0*,-7.2,-0.2,4.2
CCC(CC)C(=O)Nc1ccc2nc(SCC(=O)N3CCOCC3)sc2c1,-6.5,-1.5,0.3,0.1,-2.1
